Reference: PubChem BioAssay (NCI)
Compounds without any hit were thinned out: in the full panel of roughly 83,000, 20% have a hit.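 Compound tested at a single concentration for 48 hours in 96-well plates; a percent growth value below 10 was scored as active.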 A number with no mark means an inactive call. Activity calls are given as the source filed them.

System: HL-60(TB) leukemia
Assay: NCI-60 one-dose screen, 48 h (100 = growth as untreated, 0 = no growth, -100 = all killed)
Settings: 10 µM unless noted

| SMILES | growth |
| --- | --- |
| NC(=S)N/N=C/c1ccc(OC(=O)COc2ccc(Cl)cc2)cn1 | 19.3% |
| CCCCCCC(C(=O)OCC)(C(=O)OCC)C1CCCCCC1 | 106% |
| Clc1cccc(Nc2ncnc3ccc(-c4cncc(-n5cnnn5)c4)cc23)c1 | 86.6% |
| CCOC(=O)CCN(CCC(=O)OCC)c1ccccc1 | 104% |
| O=CN1N=C(c2cccc(Nc3ccnc4cc(Cl)ccc34)c2)CC1c1ccccc1 (stereo not given) | -1.22% (active) |
| Nc1ncnc2c1N=C(c1ccc3c(c1)OCO3)CC(c1ccc(Cl)cc1)N2 (stereo not given) | 88.1% |
| O=C(/C=C/c1cccc(Cl)c1)c1cccc(OCCCCOc2cccc(C(=O)/C=C/c3cccc(Cl)c3)c2)c1 | 84.6% |
| C[n+]1ccc(CCc2c[nH]c3ccccc23)cc1 | 90.6% |
| COc1cc(Nc2ccnc(NCCCNc3ccnc4cc(Cl)ccc34)n2)cc(OC)c1 | -76.9% (active) |
| C[C@]12CC[C@@H]3c4ccc(O)c(N)c4CC[C@H]3[C@@H]1CC[C@@H]2O | 85.3% |
| COc1ccc2nc(-c3cc(-c4cc(OC)c(OC)c(OC)c4)n[nH]3)[nH]c2c1 | -38.7% (active) |
| CCC1NC(=O)C(NC(=O)c2ncccc2O)C(C)OC(=O)C(c2ccccc2)NC(=O)C2CC(=O)CCN2C(=O)C(Cc2ccc(N(C)C)cc2)N(C)C(=O)C2CCCN2C1=O (stereo not given) (tested in a mixture with another compound) | 42.5% |
| COc1ccc(C(=O)c2nc3ccccc3n2CC(=O)c2ccc(F)cc2)cc1 | 79.5% |
| C=C1C(=O)O[C@H]2[C@H]1CC/C(COC(=O)NCc1c[nH]c3ccc(Cl)cc13)=C\CC[C@@]1(C)O[C@@H]21 | -32.9% (active) |
| O=C1OC(/C=C/c2ccccc2)=NC/1=C/c1ccccc1[N+](=O)[O-] | 96.2% |
| O=C(/C=C/c1ccccn1)c1ccc(OCc2nnc(-c3ccc(Cl)cc3)o2)cc1 | 43% |
| Nc1nc(Br)nc2c1ncn2C1CC(O)C(CO)O1 (stereo not given) | 46% |
| CCn1c(SC/C(=N/O)c2ccccc2)nnc1-c1ccccc1 | 103% |
| CC(Cc1cccc2ccccc12)C(N)=O (stereo not given) | 99.5% |
| CC1=C(C/C=C(\C)CCC[C@H](C)CCC[C@H](C)CCCC(C)C)C(=O)c2ccccc2C1=O | 105% |

| SMILES | growth |
| --- | --- |
| CCOCCC(=O)O | 106% |
| CONC1=Nc2cc(NC(N)=NCc3ccccc3)c(N(C)C3CCCCC3)cc2OC1 | 69.5% |
| CCN1CCN(Cc2ccc(Cc3ncc(F)c(-c4cc(F)c5nc(C)n(C(C)C)c5c4)n3)nc2)CC1 | 27.3% |
| COc1ccc(-c2nc(-c3ccccc3)c(-c3ccccc3)n2C2CC2)cc1OC1CCCCC1 | 30% |
| CC1(C)N=C(N)N=C(N)N1c1ccc(Cl)c(Cl)c1 | 35.7% |
| COc1ccc(OC)c(/C=C2\Oc3cc(OCCCN4CCCC4)ccc3C2=O)c1 | 87.5% |
| O=C(CCNCc1ccccc1)c1ccccc1 | 104% |
| COc1ccc(-c2cc(-c3c(C)oc4cc5occc5c(OC)c4c3=O)nc(N)c2C#N)cc1OC | 57.9% |
| Nc1nnc2cc(F)ccc2n1 | 107% |
| Brc1ccc(-c2[nH]ncc2-c2c[nH]c3ccccc23)cc1 | 80.7% |
| O=S1(=O)OC(c2cc(Cl)c(O)c(Br)c2)(c2cc(Cl)c(O)c(Br)c2)c2ccccc21 | 92.4% |
| Cc1ccc(O)c(C(=O)O)c1 | 99.5% |
| Cn1c(=O)c2c(nc(N/N=C/c3ccccc3Cl)n2C)n(C)c1=O | 91.6% |
| CCc1ccc(-c2cn3ccnc3c(-c3ccc4ncn(Cc5ccccc5)c4c3)n2)cc1 | 60.4% |
| O=[N+]([O-])c1ccc(-c2cn3nc(-c4c[nH]c5ccccc45)sc3n2)cc1 | 95.3% |
| CCCCO[C@@H]1C=C2[C@H]3CC(C)(C)C(=O)C[C@]3(C(=O)O[C@@H]3O[C@H](CO[C@@H]4O[C@H](CO)[C@@H](OC5OC(C)C(O)C(O)C5O)[C@H](O)[C@H]4O)[C@@H](O)[C@H](O)[C@H]3O)CC[C@@]2(C)[C@]2(C)CC[C@H]3C(C)(C)C(=O)CC[C@]3(C)[C@@H]12 (stereo not given in full) | 49.2% |
| CCOC(=O)NNc1cccc(Cl)c1 | 110% |
| CCNC(=O)Oc1ccc(/C(=C(/C)Cc2ccc(OC)cc2)c2ccc(OCCN3CCCCCC3)cc2)cc1 | 38.1% |
| NC(=S)N/N=C/c1ccc(Cl)cc1 | 103% |
| CN1CCCC1=Nc1ccccc1 | 93.3% |
